Results published in PubChem BioAssay (EPA / NIEHS).
Activity calls are given as the source filed them. Rule for the calls: active = hit-call score of the fitted dose curve at least 0.9, where 1 is the maximum; inactive = score below 0.9.

read-out: Tumor necrosis factor receptor superfamily member 6 (Homo sapiens) (UniProt P25445); assay: LTEA_HepaRG_FAS: Life Technologies and Expression Analysis (LTEA) Assay for Fas cell surface death receptor (FAS) using HepaRG (AID 2283447); details: mRNA level, 48 h; actives raise or lower the signal
In short: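 Differentiated HepaRG cells in serum-free induction medium were exposed 48 h to 8 half-log concentrations up to 100 uM in 0.5% DMSO, in duplicate. FAS mRNA was measured by qRT-PCR normalised to ACTB, GAPDH and POLR2A; bidirectional fit versus DMSO.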

Chain of Fatty acid synthase (Homo sapiens) (P49327 whole entry, looked up): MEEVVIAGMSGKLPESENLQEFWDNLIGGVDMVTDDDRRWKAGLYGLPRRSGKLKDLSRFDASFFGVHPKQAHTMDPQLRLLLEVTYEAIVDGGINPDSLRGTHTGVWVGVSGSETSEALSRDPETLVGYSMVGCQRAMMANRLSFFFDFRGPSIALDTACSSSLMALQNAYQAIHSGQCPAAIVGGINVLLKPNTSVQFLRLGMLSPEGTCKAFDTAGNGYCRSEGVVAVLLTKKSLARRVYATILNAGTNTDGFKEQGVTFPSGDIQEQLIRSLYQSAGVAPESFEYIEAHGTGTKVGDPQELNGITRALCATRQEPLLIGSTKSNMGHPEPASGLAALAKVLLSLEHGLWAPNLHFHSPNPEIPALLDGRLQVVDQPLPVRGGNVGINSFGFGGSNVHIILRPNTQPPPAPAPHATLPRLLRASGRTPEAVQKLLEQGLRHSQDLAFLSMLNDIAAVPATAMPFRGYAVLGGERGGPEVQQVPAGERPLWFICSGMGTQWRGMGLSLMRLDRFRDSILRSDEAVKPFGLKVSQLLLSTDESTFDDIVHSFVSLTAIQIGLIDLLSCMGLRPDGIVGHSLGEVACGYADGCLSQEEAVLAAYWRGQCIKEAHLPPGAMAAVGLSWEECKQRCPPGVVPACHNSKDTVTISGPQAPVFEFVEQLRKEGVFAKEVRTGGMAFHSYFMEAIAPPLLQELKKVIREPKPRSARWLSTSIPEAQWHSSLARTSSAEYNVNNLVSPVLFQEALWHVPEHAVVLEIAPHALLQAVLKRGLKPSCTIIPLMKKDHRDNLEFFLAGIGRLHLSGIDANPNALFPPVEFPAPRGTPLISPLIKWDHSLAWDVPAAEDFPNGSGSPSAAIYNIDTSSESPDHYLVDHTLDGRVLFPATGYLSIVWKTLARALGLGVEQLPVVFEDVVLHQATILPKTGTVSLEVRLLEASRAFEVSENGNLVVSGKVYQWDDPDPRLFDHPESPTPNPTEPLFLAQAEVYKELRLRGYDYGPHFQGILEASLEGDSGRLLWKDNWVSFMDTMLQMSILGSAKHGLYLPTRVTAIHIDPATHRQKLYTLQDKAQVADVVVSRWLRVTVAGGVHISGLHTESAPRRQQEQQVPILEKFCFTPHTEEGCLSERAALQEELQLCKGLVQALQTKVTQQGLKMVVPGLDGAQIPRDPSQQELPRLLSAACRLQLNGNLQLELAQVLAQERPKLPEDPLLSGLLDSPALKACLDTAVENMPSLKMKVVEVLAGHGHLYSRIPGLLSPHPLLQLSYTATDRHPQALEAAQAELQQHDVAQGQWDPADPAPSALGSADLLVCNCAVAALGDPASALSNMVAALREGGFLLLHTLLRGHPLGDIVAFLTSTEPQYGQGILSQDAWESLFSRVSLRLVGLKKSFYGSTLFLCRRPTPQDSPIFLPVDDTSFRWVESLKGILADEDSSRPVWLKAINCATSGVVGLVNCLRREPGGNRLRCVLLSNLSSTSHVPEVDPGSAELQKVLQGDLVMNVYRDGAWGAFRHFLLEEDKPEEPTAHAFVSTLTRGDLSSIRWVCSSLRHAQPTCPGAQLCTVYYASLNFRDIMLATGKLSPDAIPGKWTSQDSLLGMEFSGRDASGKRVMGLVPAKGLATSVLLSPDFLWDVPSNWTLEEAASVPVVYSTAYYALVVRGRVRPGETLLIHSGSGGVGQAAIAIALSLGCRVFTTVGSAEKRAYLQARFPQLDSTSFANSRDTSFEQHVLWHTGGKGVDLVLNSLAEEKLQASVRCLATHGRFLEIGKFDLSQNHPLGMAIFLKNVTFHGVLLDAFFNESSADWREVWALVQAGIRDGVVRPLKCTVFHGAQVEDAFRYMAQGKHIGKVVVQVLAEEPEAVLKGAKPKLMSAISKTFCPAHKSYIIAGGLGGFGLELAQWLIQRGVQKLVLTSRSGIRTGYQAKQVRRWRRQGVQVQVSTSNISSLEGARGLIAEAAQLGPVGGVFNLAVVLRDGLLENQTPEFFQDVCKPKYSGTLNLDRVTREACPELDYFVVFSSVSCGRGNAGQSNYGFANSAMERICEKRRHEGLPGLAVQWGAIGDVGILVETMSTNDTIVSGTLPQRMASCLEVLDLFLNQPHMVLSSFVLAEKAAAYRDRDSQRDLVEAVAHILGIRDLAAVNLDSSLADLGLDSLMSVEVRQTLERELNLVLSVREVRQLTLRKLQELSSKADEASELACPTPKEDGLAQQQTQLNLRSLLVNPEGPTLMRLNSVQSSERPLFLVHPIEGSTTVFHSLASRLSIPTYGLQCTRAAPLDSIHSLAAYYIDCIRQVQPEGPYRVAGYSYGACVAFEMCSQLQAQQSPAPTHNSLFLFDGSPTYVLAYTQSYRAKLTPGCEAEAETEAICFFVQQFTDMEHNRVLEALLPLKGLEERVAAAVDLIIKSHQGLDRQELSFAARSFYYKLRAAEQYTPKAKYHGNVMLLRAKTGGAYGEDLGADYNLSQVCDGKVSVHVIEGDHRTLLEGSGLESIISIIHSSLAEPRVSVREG

SMILES	AC50	outcome
CCN(CC)C(=O)c1cc(S(=O)(=O)Cc2ccccc2)c(N2CCC(c3ccccc3)CC2)cc1N(CC)CCN(C)C	30.3 µM (active)	
O=C(O)c1ccccc1-n1cc(C(=O)O)c(=O)c2cc(Nc3c(F)cc(F)cc3Cl)c(Cl)cc21		inactive
COc1cc(C(=O)NC2CCN(C)CC2)ccc1Nc1ncc2c(n1)N(C1CCCC1)CC(F)(F)C(=O)N2C	9.78 µM (active)	
NCc1cccc(C2CCN(C(=O)c3ccc(C#Cc4ccccc4F)o3)CC2)c1		inactive
CCCCCc1ccc(N)cc1		inactive
c1ccc2ccccc2c1		inactive
O=C=NCCCCCCN=C=O		inactive
CCCCOC(=O)CC(CC(=O)OCCCC)(OC(C)=O)C(=O)OCCCC		inactive
CC1=CC(=O)/C(=C(/C)O)C(=O)O1		inactive
CCO[Si](CCCNC(N)=O)(OCC)OCC		inactive
CN1C(=O)CC[C@H]1c1cccnc1		inactive
CCCCCCCCCCCCO		inactive
CCCC(=O)OCCC(C)C		inactive
c1ccc(C[n+]2cccc3ccccc32)cc1		inactive
CC1(C)NC(=O)N(c2ccc([N+](=O)[O-])c(C(F)(F)F)c2)C1=O		inactive
CC[C@H](NC(=O)c1cc(F)ccc1NS(=O)(=O)c1cccc2cccnc12)c1ccccc1		inactive
CCOC(=O)O[C@H](C)OC(=O)c1ccc2c(c1)cc(C(=O)NC1CCN(C(C)C)CC1)n2Cc1cc(-c2ccc(Cl)s2)on1		inactive
O=CCCCC=O		inactive
O=c1[nH]sc2ccccc12		inactive

SMILES	AC50	outcome
O=C(O)Cc1cc(I)c(Oc2ccc(O)c(I)c2)c(I)c1	88.6 µM (active)	
Cc1occc1C(=O)Nc1ccc(C(=O)N2CCC(F)(F)/C(=C\C(=O)N3CCC(N4CCCCC4)CC3)c3ccccc32)cc1		inactive
CC(C)(O)c1ccc(CNC(=O)c2cccnc2Oc2ccc3nonc3c2)cc1		inactive
CC[C@@H]1C[C@H](N(Cc2cc(C(F)(F)F)cc(C(F)(F)F)c2)C(C)=O)c2cc(C(F)(F)F)ccc2N1C(=O)OC(C)C		inactive
Cc1ccc(C(C)C)cc1		inactive
CC(O)CC(C)(C)O (centres undefined)		inactive
O=C(OCCCCCCOC(=O)c1ccccc1)c1ccccc1		inactive
COc1ccc2cc(S(=O)(=O)N[C@H](CC(=O)N[C@H](Cc3ccc(CN4[C@H](C)CCC[C@@H]4C)cc3)C(=O)N(C)C(C)C)c3ccc4c(c3)OCO4)ccc2c1	15.1 µM (active)	
CCN(Cc1cccnc1)C(=O)c1cccc(Cl)c1[C@]1(C)C(=O)N(Cc2ccc(OC)cc2OC)c2ccc(Cl)cc21	21.3 µM (active)	
CN(C)c1ccc(C(=C2C=CC(=[N+](C)C)C=C2)c2ccc(N(C)C)cc2)cc1		inactive
O=C1O[C@H]([C@@H](O)CO)C(O)=C1O		inactive
CCCCCCCCCCCO		inactive
Cc1cccc2ccccc12		inactive
CC/C(=C(/CC)c1ccc(O)cc1)c1ccc(O)cc1	50 µM (active)	
Cc1cn([C@H]2C[C@H](N=[N+]=[N-])[C@@H](CO)O2)c(=O)[nH]c1=O		inactive
COCC(C)OCC(C)OCC(C)O (centres undefined)		inactive
CN(C)C(=O)C1(N2CCCCC2)CCN(CC[C@@]2(c3ccc(Cl)c(Cl)c3)CN(C(=O)c3ccccc3)CCO2)CC1		inactive
O=c1ccc2ccccc2o1		inactive

read-out: Fatty acid synthase (Homo sapiens) (UniProt P49327); assay: LTEA_HepaRG_FASN: Life Technologies and Expression Analysis (LTEA) Assay for Fatty Acid Synthase (FASN) using HepaRG (AID 2283448); details: mRNA level, 48 h; actives raise or lower the signal;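 for AC50: differentiated human HepaRG liver cells in serum-free induction medium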
In short: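 Differentiated HepaRG cells in serum-free induction medium exposed 48 h in duplicate to eight half-log concentrations, top 100 uM, 0.5% DMSO. FASN mRNA by qRT-PCR normalised to ACTB, GAPDH, POLR2A; bidirectional fit versus DMSO.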

SMILES	AC50	outcome
CCN(CC)C(=O)c1cc(S(=O)(=O)Cc2ccccc2)c(N2CCC(c3ccccc3)CC2)cc1N(CC)CCN(C)C	4.87 µM (active)	
O=C(O)c1ccccc1-n1cc(C(=O)O)c(=O)c2cc(Nc3c(F)cc(F)cc3Cl)c(Cl)cc21		inactive
COc1cc(C(=O)NC2CCN(C)CC2)ccc1Nc1ncc2c(n1)N(C1CCCC1)CC(F)(F)C(=O)N2C	46.5 µM (active)	
NCc1cccc(C2CCN(C(=O)c3ccc(C#Cc4ccccc4F)o3)CC2)c1	50 µM (active)	
CCCCCc1ccc(N)cc1		inactive
c1ccc2ccccc2c1		inactive
O=C=NCCCCCCN=C=O		inactive
CCCCOC(=O)CC(CC(=O)OCCCC)(OC(C)=O)C(=O)OCCCC		inactive
CC1=CC(=O)/C(=C(/C)O)C(=O)O1		inactive
CN1C(=O)CC[C@H]1c1cccnc1		inactive
CCCCCCCCCCCCO		inactive
CCCC(=O)OCCC(C)C		inactive
c1ccc(C[n+]2cccc3ccccc32)cc1	50 µM (active)	
CC1(C)NC(=O)N(c2ccc([N+](=O)[O-])c(C(F)(F)F)c2)C1=O		inactive
CC[C@H](NC(=O)c1cc(F)ccc1NS(=O)(=O)c1cccc2cccnc12)c1ccccc1		inactive
CCOC(=O)O[C@H](C)OC(=O)c1ccc2c(c1)cc(C(=O)NC1CCN(C(C)C)CC1)n2Cc1cc(-c2ccc(Cl)s2)on1		inactive
O=CCCCC=O		inactive
O=c1[nH]sc2ccccc12		inactive
O=C(O)Cc1cc(I)c(Oc2ccc(O)c(I)c2)c(I)c1	50 µM (active)	

SMILES	AC50	outcome
Cc1occc1C(=O)Nc1ccc(C(=O)N2CCC(F)(F)/C(=C\C(=O)N3CCC(N4CCCCC4)CC3)c3ccccc32)cc1	19.4 µM (active)	
CC(C)(O)c1ccc(CNC(=O)c2cccnc2Oc2ccc3nonc3c2)cc1		inactive
CC[C@@H]1C[C@H](N(Cc2cc(C(F)(F)F)cc(C(F)(F)F)c2)C(C)=O)c2cc(C(F)(F)F)ccc2N1C(=O)OC(C)C		inactive
Cc1ccc(C(C)C)cc1		inactive
CC(O)CC(C)(C)O (centres undefined)		inactive
O=C(OCCCCCCOC(=O)c1ccccc1)c1ccccc1		inactive
OCCO		inactive
COc1ccc2cc(S(=O)(=O)N[C@H](CC(=O)N[C@H](Cc3ccc(CN4[C@H](C)CCC[C@@H]4C)cc3)C(=O)N(C)C(C)C)c3ccc4c(c3)OCO4)ccc2c1		inactive
CCN(Cc1cccnc1)C(=O)c1cccc(Cl)c1[C@]1(C)C(=O)N(Cc2ccc(OC)cc2OC)c2ccc(Cl)cc21	5.5 µM (active)	
CN(C)c1ccc(C(=C2C=CC(=[N+](C)C)C=C2)c2ccc(N(C)C)cc2)cc1	3.9 µM (active)	
O=C1O[C@H]([C@@H](O)CO)C(O)=C1O		inactive
CCCCCCCCCCCO		inactive
Cc1cccc2ccccc12		inactive
CC/C(=C(/CC)c1ccc(O)cc1)c1ccc(O)cc1	50 µM (active)	
Cc1cn([C@H]2C[C@H](N=[N+]=[N-])[C@@H](CO)O2)c(=O)[nH]c1=O		inactive
COCC(C)OCC(C)OCC(C)O (centres undefined)		inactive
CN(C)C(=O)C1(N2CCCCC2)CCN(CC[C@@]2(c3ccc(Cl)c(Cl)c3)CN(C(=O)c3ccccc3)CCO2)CC1	61 µM (active)	
O=c1ccc2ccccc2o1		inactive
